LEDGF integ inh = blocks HIV-1 LEDGF/p75-dependent DNA integration; 370,000 compounds, 0.64% hits; AID 743269; inhibition, % at 3.7 µM; TR-FRET IN-LEDGF/p75 DNA integration, Eu/Cy5;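 active means inhibition above the screen-wide mean plus 3 SD, cut at about 13% in these data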;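 further: signal is the Cy5 over europium emission ratio at 671 and 618 nm; 0% = plate median of compound wells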
PRMT1 inh = inhibitors of human PRMT1 | Q99873 | recombinant PRMT1, activity-based probe fluorescence polarization | inhibition, % at 2.79 µM | 370,000 compounds, 1.3% hits | AID 652257;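 active means inhibition above about 21% made by adding two undisclosed values, limit read from the data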
UHRF1 binding = UHRF1 methyl-DNA binding inhibition; Q96T88; UHRF1 binding to methylated oligo, TR-FRET; inhibition, % at 4.4 µM; 370,000 compounds, 0.75% hits; AID 687016; in the data active means inhibition above about 21%;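 further: UHRF1 SRA domain binding a hemimethylated CpG hairpin DNA probe; 0% = median of test compound wells and 100% = reference inhibitor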
Target sequence (Q96T88 whole entry, looked up, the tested form may be a part): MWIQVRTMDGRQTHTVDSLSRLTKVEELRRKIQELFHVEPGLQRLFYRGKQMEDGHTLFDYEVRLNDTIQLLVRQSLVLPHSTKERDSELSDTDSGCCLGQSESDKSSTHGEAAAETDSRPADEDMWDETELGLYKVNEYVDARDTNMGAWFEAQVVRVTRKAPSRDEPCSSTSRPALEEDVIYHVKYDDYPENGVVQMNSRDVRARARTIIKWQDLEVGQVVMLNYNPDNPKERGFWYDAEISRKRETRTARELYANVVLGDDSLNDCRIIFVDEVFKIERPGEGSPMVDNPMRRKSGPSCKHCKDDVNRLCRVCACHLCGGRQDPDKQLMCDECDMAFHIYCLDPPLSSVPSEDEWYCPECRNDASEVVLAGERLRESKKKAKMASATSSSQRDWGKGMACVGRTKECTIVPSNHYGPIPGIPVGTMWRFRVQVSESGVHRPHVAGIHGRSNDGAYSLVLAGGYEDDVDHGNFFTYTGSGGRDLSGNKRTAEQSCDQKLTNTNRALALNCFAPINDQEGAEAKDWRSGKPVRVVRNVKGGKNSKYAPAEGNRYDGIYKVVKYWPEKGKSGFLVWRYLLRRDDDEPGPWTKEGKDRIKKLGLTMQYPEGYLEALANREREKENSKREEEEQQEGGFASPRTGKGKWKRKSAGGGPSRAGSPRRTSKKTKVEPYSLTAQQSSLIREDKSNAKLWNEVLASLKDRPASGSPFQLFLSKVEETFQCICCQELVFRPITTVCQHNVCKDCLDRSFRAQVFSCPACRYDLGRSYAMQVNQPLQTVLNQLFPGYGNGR
MBD2 DNA inh = blocks human MBD2 binding to methylated DNA; Q9UBB5; TR-FRET, MBD2 binding to methylated oligonucleotide; inhibition, % at 4.4 µM; 370,000 compounds, 0.31% hits; AID 686964; in the data active means inhibition above about 13%
PRMT1 inh conf = confirmation of human PRMT1 inhibitors. inhibition, % at 2.79 µM. recombinant His-PRMT1, activity-based probe fluorescence polarization. AID 687036. shares compounds with PRMT1 inh. 3,300 compounds, 42% hits;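 active means mean inhibition across replicates above the hit cutoff derived for the earlier primary screen, cut at about 22% in these data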
* marks the source's active call; other numbers are inactive results. This is a sample that favours compounds with a hit; in the whole collection about 2.5% have one here.

What do the screens show for `CC(=O)Nc1ccc(NC(=O)c2nc(S(=O)(=O)Cc3ccccc3)ncc2Cl)cc1`?
LEDGF integ inh: 2.5; PRMT1 inh: 30.1*; UHRF1 binding: -1.4; MBD2 DNA inh: -2.6; PRMT1 inh conf: 23.5*

How did CC(=O)c1cccc(OCc2cc(C(=O)N(C)Cc3ccc(C)o3)no2)c1 do in these assays?
LEDGF integ inh: -4.0; PRMT1 inh: 32.2*; UHRF1 binding: -3.5; MBD2 DNA inh: -1.2; PRMT1 inh conf: 47.4*

How did COC(=O)CC1C(=O)NCCN1C(=O)CSc1nc2ccccc2s1 (stereo not given) do in these assays?
LEDGF integ inh: -3.3; PRMT1 inh: 36.4*; UHRF1 binding: 1.0; MBD2 DNA inh: -5.2; PRMT1 inh conf: 36.9*

Results for C/C(C/C(C)=C1/SC(=S)NC1=O)=C1\SC(=S)NC1=O ?
LEDGF integ inh: 20.5*; PRMT1 inh: 40.2*; UHRF1 binding: 44.8*; MBD2 DNA inh: 18.5*; PRMT1 inh conf: 24.2*

What do the screens show for `CCN(CC)CCSc1nc(O)c(-c2ccccc2)c(=O)n1-c1ccccc1`?
LEDGF integ inh: -1.4; PRMT1 inh: 25.2*; UHRF1 binding: 0.6; MBD2 DNA inh: -5.6; PRMT1 inh conf: 15.7

What do the screens show for `O=C1C=C(OCCF)CC(c2ccccc2C(F)(F)F)O1` (stereo not given)?
LEDGF integ inh: 2.0; PRMT1 inh: -1.5; UHRF1 binding: 2.0; MBD2 DNA inh: 1.1

How did NS(=O)(=O)c1ccc(NC(=O)CN(C(=O)C(F)(F)F)C2CCCC2)cc1 do in these assays?
LEDGF integ inh: 1.6; PRMT1 inh: 0.8; UHRF1 binding: -1.6; MBD2 DNA inh: 4.5

How did CCOC(=O)C(C(=O)OCC)c1cc(Br)c2noc3c2c1C(=O)c1ccccc1-3 do in these assays?
LEDGF integ inh: 9.0; PRMT1 inh: 31.8*; UHRF1 binding: 8.2; MBD2 DNA inh: 3.6; PRMT1 inh conf: 53.5*

What do the screens show for `Cc1ccc(-c2n[nH]c(=S)n2/N=C/C=C\c2ccccc2[N+](=O)[O-])cc1`?
LEDGF integ inh: 3.7; PRMT1 inh: 29.7*; UHRF1 binding: -2.5; MBD2 DNA inh: 1.4; PRMT1 inh conf: 14.7

What do the screens show for `COC(=O)c1c(NC(=O)CN2CCC3(O)CCCCC3C2c2ccc(OC)cc2OC)sc(C)c1C` (stereo not given)?
LEDGF integ inh: -2.9; PRMT1 inh: 30.1*; UHRF1 binding: 2.5; MBD2 DNA inh: 2.3; PRMT1 inh conf: 12.5

How did COc1ccccc1C/C(N)=N/OC(=O)c1cccc([N+](=O)[O-])c1 do in these assays?
LEDGF integ inh: 2.6; PRMT1 inh: 3.1; UHRF1 binding: 0.3; MBD2 DNA inh: 7.5

How did COc1cccc(/C=C2\Sc3ccc(C(=O)NCc4cccnc4)cc3N(C)C2=O)c1 do in these assays?
LEDGF integ inh: 0.2; PRMT1 inh: 18.0; UHRF1 binding: -2.5; MBD2 DNA inh: -0.5

How did CC(C)c1cc(C(=O)N2CCCC(Nc3ccc(F)cc3)C2)nc(N)n1 (stereo not given) do in these assays?
LEDGF integ inh: 0.7; PRMT1 inh: -4.8; UHRF1 binding: -2.1; MBD2 DNA inh: -4.4

Results for CC(=O)NC1C(=O)N=C(SCC(=O)Nc2c(C)cccc2C)NC1=O (stereo not given) ?
LEDGF integ inh: -0.7; PRMT1 inh: 42.0*; UHRF1 binding: 3.4; MBD2 DNA inh: 7.9; PRMT1 inh conf: 15.1

Results for Cc1cc(/C=C2\SC(=O)N(C)C2=O)c(C)n1-c1ccc(O)cc1 ?
LEDGF integ inh: 1.8; PRMT1 inh: 1.7; UHRF1 binding: -4.2; MBD2 DNA inh: -7.8

What do the screens show for `Cc1ccc(C(=O)CSc2ccccn2)cc1`?
LEDGF integ inh: 1.0; PRMT1 inh: 61.5*; UHRF1 binding: 3.5; MBD2 DNA inh: -3.6; PRMT1 inh conf: 39.9*

What do the screens show for `COc1ccccc1Cc1c(-c2ccco2)nc2c3ccccc3ccn12`?
LEDGF integ inh: 0.0; PRMT1 inh: 18.1; UHRF1 binding: 12.5; MBD2 DNA inh: 0.8

How did CN(Cc1c(F)cccc1Cl)C(=O)c1ccc(NC(=O)CC2SC(N3CCCC3)=NC2=O)cc1 (stereo not given) do in these assays?
LEDGF integ inh: -2.5; PRMT1 inh: 101.3*; UHRF1 binding: -1.7; MBD2 DNA inh: 3.0; PRMT1 inh conf: 2.5

How did CN1OC[C@@H]2CN(S(=O)(=O)c3cccc(C(F)(F)F)c3)[C@H](c3ccc(N4CCCCC4)cc3)C[C@@H]21 do in these assays?
LEDGF integ inh: -2.2; PRMT1 inh: -1.7; UHRF1 binding: 1.2; MBD2 DNA inh: 2.2

Results for CC(=O)Nc1ccc(C2=NNC(=Nc3ccc(S(=O)(=O)N4CCOCC4)cc3)SC2)cc1 ?
LEDGF integ inh: 0.1; PRMT1 inh: 60.1*; UHRF1 binding: -5.6; MBD2 DNA inh: -1.2; PRMT1 inh conf: 85.7*

What do the screens show for `COc1cccc(-c2cc3nc(-c4ccco4)cc(N4CCN(C(C)=O)CC4)n3n2)c1`?
LEDGF integ inh: 3.1; PRMT1 inh: 49.9*; UHRF1 binding: -4.1; MBD2 DNA inh: -5.8; PRMT1 inh conf: 16.0

What do the screens show for `CC(=O)OCC1=C(C(=O)O)N2C(=O)C(NC(=O)COc3ccc(F)cc3)C2SC1` (stereo not given)?
LEDGF integ inh: 7.0; PRMT1 inh: 36.7*; UHRF1 binding: 9.5; MBD2 DNA inh: 3.4; PRMT1 inh conf: 47.6*

What do the screens show for `CN(CC(=O)Nc1ccccc1Br)C(=O)c1cccc(S(=O)(=O)NCc2ccccc2)c1`?
LEDGF integ inh: -4.6; PRMT1 inh: -2.7; UHRF1 binding: 2.4; MBD2 DNA inh: 1.9

Results for CC(=O)c1ccc(N2CCN(S(=O)(=O)c3c(C)[nH]c(C)c3C(=O)N3CCCCC3)CC2)cc1 ?
LEDGF integ inh: 2.6; PRMT1 inh: 0.6; UHRF1 binding: -1.4; MBD2 DNA inh: -3.9

Results for COc1ccc(OC)c(NC(=O)CN2c3cccc4cccc(c34)S2(=O)=O)c1 ?
LEDGF integ inh: 1.6; PRMT1 inh: 0.4; UHRF1 binding: 1.1; MBD2 DNA inh: -5.5

How did Cc1cc(C)nc(SCC(=O)O)n1 do in these assays?
LEDGF integ inh: -0.8; PRMT1 inh: -3.9; UHRF1 binding: -1.0; MBD2 DNA inh: -0.1

What do the screens show for `COc1ccc(Cc2c(-c3ccco3)nc3ccc(Br)cn23)c(C)c1`?
LEDGF integ inh: 5.1; PRMT1 inh: 30.9*; UHRF1 binding: 5.9; MBD2 DNA inh: 2.9; PRMT1 inh conf: 20.0

Results for CCN1/C(=C/C(C)=C/c2sc3ccccc3[n+]2CC)Sc2ccccc21 ?
LEDGF integ inh: 2.6; PRMT1 inh: 97.8*; UHRF1 binding: -4.1; MBD2 DNA inh: -11.9; PRMT1 inh conf: -7.6

Results for CC1OC(=O)c2cc3ccccc3nc21 (stereo not given) ?
LEDGF integ inh: -8.0; PRMT1 inh: -0.8; UHRF1 binding: 0.5; MBD2 DNA inh: 1.6

Results for CCCC(=O)OCCNc1cc(Sc2nc3ccccc3[nH]2)c2nonc2c1[N+](=O)[O-] ?
LEDGF integ inh: -2.4; PRMT1 inh: 66.5*; UHRF1 binding: -14.1; MBD2 DNA inh: -5.8; PRMT1 inh conf: 73.0*

Bioassay records from PubChem.
